Outcome and AC50 data for three compounds are collected here from PubChem BioAssay (EPA / NIEHS).

Calls of active or inactive are those of the source. Rule for the calls: active = hit-call score of the fitted dose curve at least 0.9, where 1 is the maximum; inactive = score below 0.9.

Experiment [1] can be described thus: ATG_CRE_CIS: Attagene CIS-FACTORIAL HepG2 Assay for human cAMP Responsive Element (CRE) binding protein 3 (AID 2282926). Conditions: HepG2 CRE cis-reporter, Attagene multiplexed mRNA; actives raise or lower the signal. The essentials: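 HepG2 cells transiently transfected with a multiplexed reporter library (CRE-driven unit among them) were dosed for 24 h. Reporter mRNA was quantified by RT-PCR, fluorescent labelling, HpaI digestion and capillary electrophoresis, with bidirectional fitting against DMSO baseline.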

Experiment [2] concerns the target CCAAT/enhancer-binding protein beta (Homo sapiens) (UniProt P17676). The experiment can be described thus: ATG_C_EBP_CIS: Attagene CIS-FACTORIAL HepG2 Assay for human CCAAT/Enhancer Binding Protein (C/EBP) beta (AID 2282927). Conditions: HepG2 Attagene cis-factorial transcription factor reporter; actives raise or lower the signal. In outline: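 HepG2, transient MRTU transfection, 24 h treatment. RT-PCR plus CE fluorescence; DMSO negative control, bidirectional fit.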

Experiment [3] can be described thus: ATG_CMV_CIS: Attagene CIS-FACTORIAL HepG2 Assay for human CMV (Internal Marker) (AID 2282928).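 Note: endpoint acts as a background internal control marker rather than a target.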 As to conditions: HepG2 CMV promoter reporter, transcription factor profiling; actives raise or lower the signal. In outline: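 HepG2 cells transiently transfected with multiple cis-regulated reporter units; 24 h compound exposure. Reporter mRNA quantified by RT-PCR, 6-FAM primer-extension labeling, HpaI digestion and capillary electrophoresis; bidirectional fitting against DMSO baseline.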

A short description of experiment [4]: ATG_DR4_LXR_CIS: Attagene CIS-FACTORIAL HepG2 Assay for human Liver X Receptor (LXR), DR4 submotif (AID 2282929). Conditions: HepG2 Attagene DR4 cis-reporter, mRNA transcription; actives raise or lower the signal. In outline:
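HepG2 cells transiently transfected with cis-promoter-driven multiplexed reporter units (DR4 element) were dosed for 24 h. Reporter mRNA was quantified by RT-PCR, fluorescent primer extension, HpaI digestion and capillary electrophoresis; bidirectional fitting versus DMSO baseline.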

Experiment [5] deals with Aryl hydrocarbon receptor (Homo sapiens) (UniProt P35869). The experiment can be described thus: ATG_Ahr_CIS: Attagene CIS-FACTORIAL HepG2 Assay for human Aryl Hydrocarbon Receptor (Ahr) (AID 2282930). Conditions: HepG2 AhR cis-factorial reporter transcription; actives raise or lower the signal. In outline: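 Endogenous factor activity is tracked through cis-promoter reporter units transfected into HepG2 cells. Transcript levels at 24 h are read by fluorescent RT-PCR and capillary electrophoresis, with activity in either direction scored relative to DMSO.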

Experiment [6] in a line: ATG_AP_1_CIS: Attagene CIS-FACTORIAL HepG2 Assay for human Activator Protein 1 (AP-1) (AID 2282931). Conditions: HepG2 Attagene cis-factorial AP-1 reporter mRNA; actives raise or lower the signal. In outline: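 HepG2 cells transiently transfected with cis-element-driven multiplex reporter units; 24 h compound exposure. Reporter mRNA quantified by RT-PCR, FAM-labelled fragments resolved by capillary electrophoresis; bidirectional fit versus DMSO baseline.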

The nature of experiment [7]: ATG_AP_2_CIS: Attagene CIS-FACTORIAL HepG2 Assay for human Activator Protein 2 (AP-2) (AID 2282932). Conditions: HepG2 AP-2 cis-reporter, Attagene transcription factor profiling; actives raise or lower the signal. In outline:
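Multiplexed mRNA reporter assay in HepG2: cis-regulated units report endogenous factor activity after 24 h treatment. Fluorescence from capillary electrophoresis of RT-PCR products gives the signal, with DMSO as baseline.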

A short description of experiment [8]: ATG_BRE_CIS: Attagene CIS-FACTORIAL HepG2 Assay for human Bone Morphogenetic Protein (BMP) Response Element (BRE) (AID 2282933). As to conditions: HepG2 BMP response element reporter, Attagene transcription factor profiling; actives raise or lower the signal. The essentials:
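Endogenous transcription factor activity at a BMP response element was monitored in transfected HepG2 cells 24 h after dosing. Fluorescent RT-PCR products were resolved by capillary electrophoresis, and activity was fitted in both directions versus DMSO.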

Experiment [9] has as its target Retinoic acid receptor alpha (Homo sapiens) (UniProt P10276). The experiment can be described thus: ATG_DR5_RAR_CIS: Attagene CIS-FACTORIAL HepG2 Assay for human Retinoic Acid Receptor Alpha (RARE), DR5 submotif (AID 2282934). As to conditions: HepG2 Attagene cis-factorial RARE DR5 reporter, mRNA; actives raise or lower the signal. In outline:
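After 24 h of chemical exposure, transiently transfected HepG2 cells were lysed for total RNA; the DR5-regulated reporter transcript was quantified via RT-PCR and capillary electrophoresis, with activity fitted bidirectionally against DMSO.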

Experiment [10] has as its target Transcription factor E2F1 (Homo sapiens) (UniProt Q01094). Put plainly: ATG_E2F_CIS: Attagene CIS-FACTORIAL HepG2 Assay for human E2F Transcription Factor 1 (AID 2282935). Conditions: HepG2 Attagene cis-reporter, E2F reporter RNA transcripts; actives raise or lower the signal. The essentials:
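Measures reporter transcript levels via RT-PCR with capillary electrophoresis detection in HepG2 cells harboring cis-regulated reporter units; 24 h post-dose; bidirectional curve fitting with DMSO as baseline.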

A short description of experiment [11]: ATG_E_Box_CIS: Attagene CIS-FACTORIAL HepG2 Assay for human Enhancer Box (E-box) (AID 2282936). As to conditions: HepG2 E-box cis-reporter transcription, actives raise or lower the signal. In outline: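 First, HepG2 cells receive multiple cis-regulated reporter constructs by transient transfection. Next, chemicals are applied for 24 h. Finally, reporter mRNA is quantified via RT-PCR and capillary electrophoresis, with DMSO as baseline.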

Experiment [12] in a line: ATG_M_61_CIS: Attagene CIS-FACTORIAL HepG2 Assay for M61 Transcription Factor (Internal Marker) (AID 2282937). As to conditions: HepG2 Attagene CIS-FACTORIAL M61 internal marker reporter; actives raise or lower the signal. In outline: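 HepG2 cells transiently transfected with cis-element-driven multiple reporter transcription units, dosed for 24 h. Reporter mRNA measured by RT-PCR, 6-FAM primer-extension labelling, HpaI digestion and capillary electrophoresis; bidirectional fit versus DMSO baseline.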

Experiment [13] in a line: ATG_EGR_CIS: Attagene CIS-FACTORIAL HepG2 Assay for human Early Growth Response 1 (EGR1) (AID 2282938). Conditions: HepG2 Attagene CIS-FACTORIAL EGR reporter mRNA; actives raise or lower the signal. In outline:
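HepG2 cells transiently transfected with cis-promoter-driven multiplexed reporter transcription units; reporter mRNA measured 24 h after compound dosing by RT-PCR, 6-FAM primer extension, HpaI digestion and capillary electrophoresis. Bidirectional fit versus DMSO baseline.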

The nature of experiment [14]: ATG_M_19_CIS: Attagene CIS-FACTORIAL HepG2 Assay for M19 Transcription Factor (Internal Marker) (AID 2282939). As to conditions: HepG2 Attagene CIS-FACTORIAL M19 internal marker reporter; actives raise or lower the signal. The essentials: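 Background-control endpoint from a multiplexed HepG2 reporter panel. Cells carrying cis-regulated reporter constructs are treated 24 h, then reporter transcripts are amplified, fluorescently labelled and sized by capillary electrophoresis. DMSO defines baseline.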

The nature of experiment [15]: ATG_ERE_CIS: Attagene CIS-FACTORIAL HepG2 Assay for Estrogen Response Element (ERE) (AID 2282940). Conditions: HepG2 ERE cis-reporter, Attagene RNA transcript; actives raise or lower the signal. In outline:
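Cells used were human hepatoma HepG2, transfected with multiple reporter transcription units under cis-regulatory promoters. Reporter mRNA, read 24 h post-dosing via fluorescent RT-PCR products on capillary electrophoresis, was fitted bidirectionally relative to DMSO.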

Experiment [16] is described as follows: ATG_Ets_CIS: Attagene CIS-FACTORIAL HepG2 Assay for human Erythroblast Transformation Specific (ETS) (AID 2282941). Conditions: HepG2 ETS cis-reporter transcription, actives raise or lower the signal. The essentials: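 HepG2 cells transiently transfected with cis-promoter reporter transcription units were dosed for 24 h; reporter mRNA was measured by RT-PCR, 6-FAM primer extension, HpaI digestion and capillary electrophoresis, with bidirectional fitting against DMSO baseline.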

Experiment [17] concerns the target Hepatocyte nuclear factor 3-beta (Homo sapiens) (UniProt Q9Y261). The experiment can be described thus: ATG_FoxA2_CIS: Attagene CIS-FACTORIAL HepG2 Assay for human Forkhead box A2 (FOXA2) (AID 2282942). As to conditions: HepG2 cis-reporter transcription factor activity, 24 h; actives raise or lower the signal. In outline:
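HepG2 cells transiently transfected with multiple cis-regulated reporter transcription units, dosed for 24 h. Reporter mRNA measured by RT-PCR, 6-FAM labelling, HpaI digestion and capillary electrophoresis; bidirectional fitting against DMSO baseline.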

The nature of experiment [18]: ATG_FoxO_CIS: Attagene CIS-FACTORIAL HepG2 Assay for human Forkhead box O (FoxO) (AID 2282943). Conditions: HepG2 Attagene cis-reporter, FoxO element, mRNA; actives raise or lower the signal. The essentials:
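Transfected HepG2 reporter cells exposed to test chemical for 24 h; reporter RNA measured by reverse transcription, PCR and fluorescent capillary electrophoresis; curves fitted for increases and decreases against DMSO.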

Experiment [19] can be described thus: ATG_GATA_CIS: Attagene CIS-FACTORIAL HepG2 Assay for human GATA Binding Protein (AID 2282944). As to conditions: HepG2 GATA cis-element reporter, Attagene multiplex mRNA; actives raise or lower the signal. The essentials: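 Endogenous transcription factor activity was captured through cis-promoter-driven reporters in transfected HepG2 cells. After 24 h exposure, reporter transcripts were quantified by RT-PCR with fluorescent capillary electrophoresis, and responses fitted both directions against DMSO.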

Experiment [20] in a line: ATG_GLI_CIS: Attagene CIS-FACTORIAL HepG2 Assay for human Zinc Finger Protein GLI1 (AID 2282945). Conditions: HepG2, Attagene cis-factorial reporter mRNA, GLI element; actives raise or lower the signal. The essentials:
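Transiently transfected HepG2 cells report endogenous transcription factor activity via cis-element-driven reporter units. After 24 h compound exposure, reporter mRNA was measured by RT-PCR with capillary electrophoresis; bidirectional fitting against DMSO baseline.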

In general, AC50 refers to the concentration at which the activity in the assay is half-maximal.

Chain of Aryl hydrocarbon receptor (Homo sapiens) (P35869 whole entry, looked up): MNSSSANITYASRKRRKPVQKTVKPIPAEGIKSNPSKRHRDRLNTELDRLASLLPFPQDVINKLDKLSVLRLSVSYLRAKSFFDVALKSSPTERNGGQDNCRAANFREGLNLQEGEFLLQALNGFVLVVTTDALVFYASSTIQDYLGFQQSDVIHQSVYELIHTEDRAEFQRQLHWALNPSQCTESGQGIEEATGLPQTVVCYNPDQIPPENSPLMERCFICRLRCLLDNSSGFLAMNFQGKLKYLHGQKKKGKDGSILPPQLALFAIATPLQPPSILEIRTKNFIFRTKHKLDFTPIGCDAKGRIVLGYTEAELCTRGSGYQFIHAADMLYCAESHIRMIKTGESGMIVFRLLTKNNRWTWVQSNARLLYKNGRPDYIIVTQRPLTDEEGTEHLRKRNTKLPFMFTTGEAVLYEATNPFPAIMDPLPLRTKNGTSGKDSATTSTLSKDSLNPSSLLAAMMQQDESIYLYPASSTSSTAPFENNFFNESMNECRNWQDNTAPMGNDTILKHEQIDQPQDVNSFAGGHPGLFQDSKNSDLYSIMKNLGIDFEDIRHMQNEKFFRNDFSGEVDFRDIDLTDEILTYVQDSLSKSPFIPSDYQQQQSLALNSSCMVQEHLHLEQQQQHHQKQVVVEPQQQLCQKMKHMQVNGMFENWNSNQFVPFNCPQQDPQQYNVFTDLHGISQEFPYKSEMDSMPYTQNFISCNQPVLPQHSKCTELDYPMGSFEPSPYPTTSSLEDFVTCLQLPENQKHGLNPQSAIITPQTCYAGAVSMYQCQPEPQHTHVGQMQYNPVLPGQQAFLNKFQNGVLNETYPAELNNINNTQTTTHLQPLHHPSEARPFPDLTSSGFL
Chain of CCAAT/enhancer-binding protein beta (Homo sapiens) (P17676 whole entry, looked up): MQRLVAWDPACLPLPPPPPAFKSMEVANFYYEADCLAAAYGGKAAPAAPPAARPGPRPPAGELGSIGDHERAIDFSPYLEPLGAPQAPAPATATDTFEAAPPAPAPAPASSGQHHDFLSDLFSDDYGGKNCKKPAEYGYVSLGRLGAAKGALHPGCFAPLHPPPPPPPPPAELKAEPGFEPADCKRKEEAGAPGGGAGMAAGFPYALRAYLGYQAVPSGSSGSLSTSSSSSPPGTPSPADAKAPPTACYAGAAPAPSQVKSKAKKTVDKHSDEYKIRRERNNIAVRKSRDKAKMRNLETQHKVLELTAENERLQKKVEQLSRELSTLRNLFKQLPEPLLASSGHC
Chain of Transcription factor E2F1 (Homo sapiens) (Q01094 whole entry, looked up): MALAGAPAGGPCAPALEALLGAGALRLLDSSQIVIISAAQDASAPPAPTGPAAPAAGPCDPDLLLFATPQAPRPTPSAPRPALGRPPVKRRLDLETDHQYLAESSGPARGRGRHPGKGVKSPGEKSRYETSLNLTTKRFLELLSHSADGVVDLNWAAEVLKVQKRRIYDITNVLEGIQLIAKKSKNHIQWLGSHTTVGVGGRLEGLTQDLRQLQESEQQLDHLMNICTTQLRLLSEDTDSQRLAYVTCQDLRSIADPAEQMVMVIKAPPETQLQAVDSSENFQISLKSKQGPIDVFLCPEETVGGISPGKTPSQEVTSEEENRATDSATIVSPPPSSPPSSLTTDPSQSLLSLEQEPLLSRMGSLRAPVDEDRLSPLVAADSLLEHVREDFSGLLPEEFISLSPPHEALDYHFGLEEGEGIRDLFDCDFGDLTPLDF
Chain of Hepatocyte nuclear factor 3-beta (Homo sapiens) (Q9Y261 whole entry, looked up): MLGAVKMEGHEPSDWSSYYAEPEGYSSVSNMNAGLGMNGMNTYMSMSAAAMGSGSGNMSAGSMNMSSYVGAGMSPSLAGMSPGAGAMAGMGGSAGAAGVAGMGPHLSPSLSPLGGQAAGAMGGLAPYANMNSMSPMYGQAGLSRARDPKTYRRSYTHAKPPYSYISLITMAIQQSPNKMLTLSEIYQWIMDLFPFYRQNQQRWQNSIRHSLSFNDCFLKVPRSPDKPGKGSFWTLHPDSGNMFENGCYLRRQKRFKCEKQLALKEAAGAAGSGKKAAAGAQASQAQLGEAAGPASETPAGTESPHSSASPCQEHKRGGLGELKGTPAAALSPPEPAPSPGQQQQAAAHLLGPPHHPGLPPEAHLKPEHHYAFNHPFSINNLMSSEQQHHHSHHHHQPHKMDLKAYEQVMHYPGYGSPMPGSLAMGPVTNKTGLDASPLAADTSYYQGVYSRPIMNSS
Chain of Retinoic acid receptor alpha (Homo sapiens) (P10276 whole entry, looked up): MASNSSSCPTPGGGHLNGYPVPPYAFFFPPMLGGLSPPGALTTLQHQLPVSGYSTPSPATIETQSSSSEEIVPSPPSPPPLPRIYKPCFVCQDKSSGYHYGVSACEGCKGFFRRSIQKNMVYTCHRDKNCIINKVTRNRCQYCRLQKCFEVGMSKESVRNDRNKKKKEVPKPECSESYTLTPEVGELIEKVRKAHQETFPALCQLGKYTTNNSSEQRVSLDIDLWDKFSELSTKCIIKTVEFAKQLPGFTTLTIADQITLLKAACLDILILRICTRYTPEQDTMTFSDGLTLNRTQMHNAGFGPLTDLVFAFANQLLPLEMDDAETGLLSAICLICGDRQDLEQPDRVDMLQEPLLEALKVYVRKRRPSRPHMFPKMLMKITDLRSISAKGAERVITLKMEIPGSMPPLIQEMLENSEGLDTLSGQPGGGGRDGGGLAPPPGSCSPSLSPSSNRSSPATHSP

As for `Cc1cc(C)c(C)c(O)c1`, the result in experiment [1], in experiment [2], in experiment [3], in experiment [4], in [5] and in experiment [6] was inactive. The compound was classed as inactive in [7], in [8], in experiment [9], in experiment [10], in experiment [11] and in [12]. The compound was classed as inactive in experiment [13], in experiment [14], in experiment [15], in experiment [16], in experiment [17] and in experiment [18]. The result in [19] and in experiment [20] was inactive.

For `CCCCCCCCc1ccc(Nc2ccc(CCCCCCCC)cc2)cc1`, the compound was classed as inactive in experiment [1], in experiment [2], in [3], in [4], in experiment [5] and in experiment [6]. In addition, the result in [7], in [8], in experiment [9], in [10], in [11] and in experiment [12] was inactive. Also, the call in experiment [13], in experiment [14], in experiment [15], in experiment [16], in experiment [17] and in [19] was inactive. The result in [20] was inactive.

Turning to `C=C(C)[C@@H]1CCC2=CCC[C@@H](C)[C@]2(C)C1`, the outcome in experiment [1], in experiment [2], in [4], in experiment [5], in [7] and in [8] was inactive. For the same compound, the outcome in [9], in experiment [10], in [11], in [12], in experiment [13] and in [14] was inactive. Moreover, the compound was classed as inactive in [16], in [17], in experiment [18], in experiment [19] and in [20]. The AC50 is 67 µM (active) in experiment [3], 100 µM (active) in experiment [6] and 57.2 µM (active) in experiment [15].
